# According to the supplement of paper PMC8728848:
# This is one part of a sample in which the strongest signals are shown more often than they occur.
# B1: EUL D1A second (Oryza sativa) (protein)
# chain: GAATACTIGGVPVHTVRVFSAAGEDYCLTVRNGTACLAPKNPRDDYQHWIKDMRHSNKIRDEEGYPAFALVNKVTGEAIKHSTGQGHPVKLVPYNPEYQDESVLWTESKDVGKGFRCIRMVNNIYLNFDAFHGDKDHGGIHDGTEIVLWKWCEGDNQRWKILPWILEQKLISEEDLNSAVDHHHHHH
# Experiments:
# Assay in all cases: glycan array binding signal (z-score within array); higher = stronger binding
# Conditions in all cases: glycan notation: IUPAC condensed, linker removed
# [1] = target: Fuc(a1-2)Gal(b1-3)GlcNAc(b1-3)Gal(b1-4)Glc
# Outline: (§1)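 Negative Z-scores can be read as non-binding. The Z-score is calculated within each array and then averaged across arrays of one protein sequence at different concentrations or buffers and across linkers. Arrays, 3228 in all, were curated from the Consortium for Functional Glycomics database and kept only where the protein sequence was available.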
# [2] = target: Fuc(a1-2)Gal(b1-3)GlcNAc(b1-3)GalNAc
# Outline: as §1
# [3] = target: Fuc(a1-2)Gal(b1-3)[Fuc(a1-4)]GlcNAc(b1-2)Man(a1-3)[Fuc(a1-2)Gal(b1-3)[Fuc(a1-4)]GlcNAc(b1-2)Man(a1-6)]Man(b1-4)GlcNAc(b1-4)[Fuc(a1-6)]GlcNAc(b1-4)[Fuc(a1-6)]GlcNAc
# Outline: as §1
# [4] = target: Fuc(a1-2)Gal(b1-3)[Fuc(a1-4)]GlcNAc(b1-3)[Gal(b1-4)GlcNAc(b1-6)]Gal(b1-4)Glc
# Outline: as §1
# [5] = target: Fuc(a1-2)Gal3S(b1-4)GlcNAc
# Outline: as §1
# [6] = target: Fuc(a1-2)Gal6S(b1-3)GlcNAc6S
# Outline: as §1
# [7] = target: Fuc(a1-2)[GalNAc(a1-3)]Gal
# Outline: as §1
# [8] = target: Fuc(a1-2)[GalNAc(a1-3)]Gal(b1-4)GlcNAc
# Outline: as §1
# [9] = target: Fuc(a1-2)[GalNAc(a1-3)]Gal(b1-4)GlcNAc(b1-3)Gal(b1-4)GlcNAc
# Outline: as §1
# [10] = target: Fuc(a1-2)[GalNAc(a1-4)]Gal(b1-4)GlcNAc
# Outline: as §1
# [11] = target: Fuc(a1-2)[GalNAc(b1-3)]Gal
# Outline: as §1
# [12] = target: Fuc(a1-3)[Gal(b1-4)]GlcNAc(b1-2)Man
# Outline: as §1
# [13] = target: Fuc(a1-3)[Gal(b1-4)]GlcNAc(b1-3)Gal(b1-4)[Fuc(a1-3)]GlcNAc
# Outline: as §1
# [14] = target: Fuc(a1-3)[Gal(b1-4)]GlcNAc(b1-3)GalNAc
# Outline: as §1
# [15] = target: Fuc(a1-3)[Gal(b1-4)]GlcNAc6S
# Outline: as §1
# [16] = target: Gal(a1-3)GalNAc
# Outline: as §1
# [17] = target: Gal(a1-4)GlcNAc
# Outline: as §1
# [18] = target: Gal(b1-3)Gal
# Outline: as §1
# [19] = target: Gal(b1-3)GalNAc(b1-3)Gal(a1-4)Gal(b1-4)Glc
# Outline: as §1
# [20] = target: Gal(b1-3)GlcNAc(b1-3)Gal(b1-4)GlcNAc(b1-2)[Gal(b1-3)GlcNAc(b1-3)Gal(b1-4)GlcNAc(b1-6)]Man(a1-6)[Gal(b1-3)GlcNAc(b1-3)Gal(b1-4)GlcNAc(b1-2)Man(a1-3)]Man(b1-4)GlcNAc(b1-4)[Fuc(a1-6)]GlcNAc
# Outline: as §1
# [21] = target: Gal(b1-3)GlcNAc(b1-3)Gal(b1-4)GlcNAc(b1-3)Gal(b1-4)GlcNAc(b1-2)[Gal(b1-3)GlcNAc(b1-3)Gal(b1-4)GlcNAc(b1-3)Gal(b1-4)GlcNAc(b1-6)]Man(a1-6)[Gal(b1-3)GlcNAc(b1-3)Gal(b1-4)GlcNAc(b1-3)Gal(b1-4)GlcNAc(b1-2)Man(a1-3)]Man(b1-4)GlcNAc(b1-4)[Fuc(a1-6)]GlcNAc
# Outline: as §1
# [22] = target: Gal(b1-4)Gal
# Outline: as §1
# [23] = target: Gal(b1-4)GlcNAc(b1-2)Man
# Outline: as §1
# [24] = target: Gal(b1-4)GlcNAc(b1-2)Man(a1-3)[Man(a1-6)]Man(b1-4)GlcNAc(b1-4)GlcNAc
# Outline: as §1
# [25] = target: Gal(b1-4)GlcNAc(b1-2)[Gal(b1-4)GlcNAc(b1-4)]Man(a1-3)[GlcNAc(b1-4)][Gal(b1-4)GlcNAc(b1-2)[Gal(b1-4)GlcNAc(b1-6)]Man(a1-6)]Man(b1-4)GlcNAc(b1-4)GlcNAc
# Outline: as §1
# [26] = target: Gal(b1-4)GlcNAc(b1-2)[Gal(b1-4)GlcNAc(b1-6)]Man(a1-6)[GlcNAc(b1-4)][Gal(b1-4)GlcNAc(b1-2)Man(a1-3)]Man(b1-4)GlcNAc(b1-4)GlcNAc
# Outline: as §1
# [27] = target: Gal(b1-4)GlcNAc(b1-3)Gal(b1-3)GlcNAc
# Outline: as §1
# [28] = target: Gal(b1-4)GlcNAc(b1-3)Gal(b1-4)Glc
# Outline: as §1
# [29] = target: Gal(b1-4)GlcNAc(b1-3)Gal(b1-4)GlcNAc
# Outline: as §1
# [30] = target: Gal(b1-4)GlcNAc(b1-3)Gal(b1-4)GlcNAc(b1-2)[Gal(b1-4)GlcNAc(b1-3)Gal(b1-4)GlcNAc(b1-6)]Man(a1-6)[Gal(b1-4)GlcNAc(b1-3)Gal(b1-4)GlcNAc(b1-2)Man(a1-3)]Man(b1-4)GlcNAc(b1-4)[Fuc(a1-6)]GlcNAc
# Outline: as §1
binder,measurement,setting,value
B1,glycan array binding signal (z-score),[1],-1.01
same,glycan array binding signal (z-score),[2],-0.565
same,glycan array binding signal (z-score),[3],0.045
same,glycan array binding signal (z-score),[4],1.09
same,glycan array binding signal (z-score),[5],0.228
same,glycan array binding signal (z-score),[6],1.43
same,glycan array binding signal (z-score),[7],-0.789
same,glycan array binding signal (z-score),[8],-1.07
same,glycan array binding signal (z-score),[9],-0.086
same,glycan array binding signal (z-score),[10],0.772
same,glycan array binding signal (z-score),[11],-0.072
same,glycan array binding signal (z-score),[12],0.112
same,glycan array binding signal (z-score),[13],-0.106
same,glycan array binding signal (z-score),[14],0.566
same,glycan array binding signal (z-score),[15],-0.105
same,glycan array binding signal (z-score),[16],-1.42
same,glycan array binding signal (z-score),[17],-1.01
same,glycan array binding signal (z-score),[18],-0.342
same,glycan array binding signal (z-score),[19],2.08
same,glycan array binding signal (z-score),[20],4.86
same,glycan array binding signal (z-score),[21],4.47
same,glycan array binding signal (z-score),[22],3.37
same,glycan array binding signal (z-score),[23],1.59
same,glycan array binding signal (z-score),[24],-0.232
same,glycan array binding signal (z-score),[25],-0.986
same,glycan array binding signal (z-score),[26],-0.799
same,glycan array binding signal (z-score),[27],-0.245
same,glycan array binding signal (z-score),[28],-0.283
same,glycan array binding signal (z-score),[29],-0.532
same,glycan array binding signal (z-score),[30],3.31
